Compounds without any hit were thinned out: in the full panel of roughly 79,000, 15% have a hit. Calls of active or inactive are those of the source. Rule as the data show it: active = growth inhibition above about 70%; inactive = the rest.
Assays:
[1] = NCI Yeast Anticancer Drug Screen. Data for the rad52 strain (AID 147);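 also: 0% = growth of vehicle-treated control cultures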; details: S. cerevisiae rad52 mutant growth inhibition, hits give high values
How it was run: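 Here a repair-compromised yeast strain receives each compound; its growth is then quantified and normalised to vehicle-only controls.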

[2] = NCI Yeast Anticancer Drug Screen. Data for the wt1 strain (AID 149);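 also: 0% = growth of vehicle-treated wt1 cultures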; details: S. cerevisiae wt1 strain (SPY 50644) growth inhibition, hits give high values
How it was run: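 wt1 yeast, compound-treated; % growth inhibition vs vehicle control.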

[3] = NCI Yeast Anticancer Drug Screen. Data for the rad50EPP+ strain (AID 151);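 also: 0% = growth of vehicle-treated control cultures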; details: S. cerevisiae rad50 mutant strain, hits give high values
How it was run: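 Read-out is yeast growth inhibition relative to vehicle; cells used were the rad50EPP+ strain.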

[4] = NCI Yeast Anticancer Drug Screen. Data for the rad50 strain (AID 155);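 also: 0% = growth of vehicle-only cultures of the same strain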; details: S. cerevisiae rad50 strain growth inhibition, hits give high values
How it was run: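 Genetically altered yeast (DNA repair pathway); compound treatment; growth inhibition vs vehicle ctrl.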

[5] = NCI Yeast Anticancer Drug Screen. Data for the mec2-1 strain (AID 157); details: S. cerevisiae mec2-1 strain, hits give high values
How it was run: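 Using mec2-1 yeast: add compound, measure growth, express inhibition versus vehicle-treated cultures.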

[6] = NCI Yeast Anticancer Drug Screen. Data for the rad14 strain (AID 159);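 also: 0% = growth of vehicle-treated control cultures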; details: S. cerevisiae rad14 strain growth inhibition, hits give high values
How it was run: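 Test compounds were applied to a repair-deficient yeast strain. Its growth was then compared with that of cultures given vehicle alone, and inhibition was expressed relative to those controls.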

[7] = NCI Yeast Anticancer Drug Screen. Data for the sgs1 mgt1 strain (AID 161);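 also: 0% = growth of cultures given vehicle only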; details: S. cerevisiae sgs1 mgt1 strain, hits give high values
How it was run: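 This yeast growth screen uses a strain with defined DNA-repair lesions; compound-treated growth is compared with vehicle-treated growth.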

[8] = NCI Yeast Anticancer Drug Screen. Data for the CLN2oe strain (AID 163);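 also: 0% = growth of vehicle-only control cultures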; details: S. cerevisiae CLN2oe strain, hits give high values
How it was run: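 Whole-cell yeast growth assay. A strain engineered for altered cell-cycle control received compound, and inhibition relative to vehicle-treated cultures was recorded.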

[9] = NCI Yeast Anticancer Drug Screen. Data for the cln2 rad14 strain (AID 165);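 also: 0% = growth equal to vehicle treated cultures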; details: S. cerevisiae cln2 rad14 strain, hits give high values
How it was run: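 Yeast strain cln2 rad14, bearing defects in cell cycle control and DNA repair, serves as the test system; values reflect growth inhibition compared with vehicle.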

[10] = NCI Yeast Anticancer Drug Screen. Data for the bub3 strain (AID 167); details: S. cerevisiae bub3 mutant strain, hits give high values
How it was run: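 Yeast carrying a defined mutation is treated with each compound, and growth is compared with that of vehicle-exposed cells to give inhibition.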

[11] = NCI Yeast Anticancer Drug Screen. Data for the wt2 strain (AID 169);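 also: 0% = growth of vehicle-treated yeast cultures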; details: S. cerevisiae wt2 strain growth inhibition, hits give high values
How it was run: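 Treated yeast vs. vehicle-treated yeast: growth inhibition determined.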

[12] = NCI Yeast Anticancer Drug Screen. Data for the mlh1 strain (AID 171);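 also: 0% = growth of vehicle-treated control cultures of the same strain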; details: S. cerevisiae mlh1 strain growth inhibition, hits give high values
How it was run: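 A yeast strain with a defined genetic lesion serves as the test organism. Cultures receive compound or vehicle, and growth is measured.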

[13] = NCI Yeast Anticancer Drug Screen. Data for the sgs1 strain (AID 173);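 also: 0% = growth of vehicle-only control cultures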; details: S. cerevisiae sgs1 mutant, hits give high values
How it was run: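 A genetically defined yeast mutant is incubated with the test compound, and its growth is compared to that of the same strain given vehicle.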

[14] = NCI Yeast Anticancer Drug Screen. Data for the mlh1 rad18 strain (AID 175); details: S. cerevisiae mlh1 rad18 strain growth inhibition, hits give high values
How it was run: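 Steps: expose repair-defective yeast to compound; measure growth; express inhibition against vehicle-treated controls.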

[15] = NCI Yeast Anticancer Drug Screen. Data for the rad18 strain (AID 177); details: S. cerevisiae rad18 mutant growth inhibition, hits give high values
How it was run: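 Measured value is growth inhibition of a yeast strain bearing a DNA repair alteration, referenced to vehicle-treated cells.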

[16] = at 5.0 µM (retest, dose inferred, filed as 0.5)
[17] = at 50.0 µM (retest, dose inferred, filed as 5.0)

Measured: growth inhibition

O=[N+]([O-])/C(C(Cl)=C(Cl)Cl)=C1/OCCS1
inactive: [1]; at 1.2 µM 30% | [2]; at 1.2 µM 4% | [2]; at 3.7 µM 30% | [3]; at 1.2 µM 20% | [3]; at 3.7 µM 37% | [3]; at 11.0 µM 61% | [3]; at 100.0 µM 64% | [4]; at 1.2 µM 19% | [4]; at 3.7 µM 56% | [4]; [16] 16% | [5]; at 1.2 µM 24% | [5]; at 3.7 µM 55% | [5]; [16] 11% | [6]; at 1.2 µM 14% | [6]; at 3.7 µM 39% | [7]; [16] 40% | [8]; at 1.2 µM 15% | [8]; at 3.7 µM 44% | [9]; [16] -2% | [10]; at 1.2 µM 6% | [10]; at 3.7 µM 27% | [10]; [16] -12% | [11]; at 1.2 µM 7% | [11]; at 3.7 µM 32% | [12]; at 1.2 µM 11% | [12]; at 3.7 µM 48% | [13]; at 1.2 µM 42% | [14]; [16] 60%
active: [1]; at 3.7 µM 72% | [1]; at 11.0 µM 97% | [1]; at 33.0 µM 99% | [1]; at 100.0 µM 99% | [2]; at 11.0 µM 94% | [2]; at 33.0 µM 99% | [2]; at 100.0 µM 99% | [3]; at 33.0 µM 77% | [4]; at 11.0 µM 95% | [4]; at 33.0 µM 99% | [4]; [17] 100% | [4]; at 50.0 µM 90.5% | [4]; at 100.0 µM 99% | [5]; at 11.0 µM 97% | [5]; at 33.0 µM 98% | [5]; [17] 100% | [5]; at 50.0 µM 93.6% | [5]; at 100.0 µM 98% | [6]; at 11.0 µM 96% | [6]; at 33.0 µM 99% | [6]; at 100.0 µM 98% | [7]; [17] 100% | [7]; at 50.0 µM 90.6% | [8]; at 11.0 µM 94% | [8]; at 33.0 µM 98% | [8]; at 100.0 µM 99% | [9]; [17] 99% | [9]; at 50.0 µM 91% | [10]; at 11.0 µM 90% | [10]; at 33.0 µM 99% | [10]; [17] 100% | [10]; at 50.0 µM 92.5% | [10]; at 100.0 µM 98% | [11]; at 11.0 µM 95% | [11]; at 33.0 µM 99% | [11]; at 100.0 µM 99% | [12]; at 11.0 µM 97% | [12]; at 33.0 µM 99% | [12]; at 100.0 µM 98% | [13]; at 3.7 µM 78% | [13]; at 11.0 µM 97% | [13]; at 33.0 µM 99% | [13]; at 100.0 µM 99% | [14]; [17] 100% | [14]; at 50.0 µM 86.2% | [15]; at 1.2 µM 86% | [15]; at 3.7 µM 93% | [15]; at 11.0 µM 97% | [15]; at 33.0 µM 99% | [15]; at 100.0 µM 98%

CCC(c1ccc(O)cc1)C(CC)c1ccc(OCCN)cc1 (stereo unspecified)
active: [1]; at 100.0 µM 88% | [4]; at 100.0 µM 88% | [6]; at 100.0 µM 98% | [7]; [17] 76% | [8]; at 100.0 µM 83% | [10]; at 100.0 µM 72% | [11]; at 100.0 µM 92% | [12]; at 100.0 µM 91% | [13]; at 100.0 µM 94% | [14]; [17] 87% | [15]; at 100.0 µM 91%
inactive: [1]; at 1.2 µM -5% | [1]; at 3.7 µM 0% | [1]; at 11.0 µM 0% | [1]; at 33.0 µM 11% | [2]; at 1.2 µM -4% | [2]; at 3.7 µM -4% | [2]; at 11.0 µM -8% | [2]; at 33.0 µM -8% | [2]; at 100.0 µM 27% | [3]; at 1.2 µM -3% | [3]; at 3.7 µM 1% | [3]; at 11.0 µM 12% | [3]; at 33.0 µM 1% | [3]; at 100.0 µM 10% | [4]; at 1.2 µM 0% | [4]; at 3.7 µM -1% | [4]; [16] 18% | [4]; at 11.0 µM 3% | [4]; at 33.0 µM 27% | [4]; [17] 69% | [4]; at 50.0 µM 27.9% | [5]; at 1.2 µM -3% | [5]; at 3.7 µM -3% | [5]; [16] -4% | [5]; at 11.0 µM -7% | [5]; at 33.0 µM -4% | [5]; [17] 8% | [5]; at 50.0 µM 6.25% | [5]; at 100.0 µM 64% | [6]; at 1.2 µM -3% | [6]; at 3.7 µM 1% | [6]; at 11.0 µM 3% | [6]; at 33.0 µM 17% | [7]; [16] 0% | [7]; at 50.0 µM 60.1% | [8]; at 1.2 µM -1% | [8]; at 3.7 µM -4% | [8]; at 11.0 µM 5% | [8]; at 33.0 µM 19% | [9]; [16] -2% | [9]; [17] 25% | [9]; at 50.0 µM -1.25% | [10]; at 1.2 µM -2% | [10]; at 3.7 µM -3% | [10]; [16] -19% | [10]; at 11.0 µM -7% | [10]; at 33.0 µM -1% | [10]; [17] 62% | [10]; at 50.0 µM 45.1% | [11]; at 1.2 µM -2% | [11]; at 3.7 µM -9% | [11]; at 11.0 µM 6% | [11]; at 33.0 µM 8% | [12]; at 1.2 µM -3% | [12]; at 3.7 µM -4% | [12]; at 11.0 µM -5% | [12]; at 33.0 µM 12% | [13]; at 1.2 µM -23% | [13]; at 3.7 µM -46% | [13]; at 11.0 µM -18% | [13]; at 33.0 µM 15% | [14]; [16] 12% | [14]; at 50.0 µM 14.6% | [15]; at 1.2 µM -7% | [15]; at 3.7 µM -6% | [15]; at 11.0 µM -6% | [15]; at 33.0 µM 0%
